# Screening results: PubChem, National Center for Advancing Translational Sciences (NCATS)
# GLP1R ag: activates the human GLP-1 receptor. HEK293 GLP-1R CRE-luciferase, luminescence, 4-6 h; cells express a hypersensitive GLP-1R form. Potency, µM (titrated, usually from 45.6 µM), inactives show top-dose activation, most hits filed as activators. 380,000 compounds, 0.007% hits. AID 624172; note: potency is the fitted concentration of half-maximal effect; % of control where 0% means no effect
# Target sequence (P43220 whole entry, looked up): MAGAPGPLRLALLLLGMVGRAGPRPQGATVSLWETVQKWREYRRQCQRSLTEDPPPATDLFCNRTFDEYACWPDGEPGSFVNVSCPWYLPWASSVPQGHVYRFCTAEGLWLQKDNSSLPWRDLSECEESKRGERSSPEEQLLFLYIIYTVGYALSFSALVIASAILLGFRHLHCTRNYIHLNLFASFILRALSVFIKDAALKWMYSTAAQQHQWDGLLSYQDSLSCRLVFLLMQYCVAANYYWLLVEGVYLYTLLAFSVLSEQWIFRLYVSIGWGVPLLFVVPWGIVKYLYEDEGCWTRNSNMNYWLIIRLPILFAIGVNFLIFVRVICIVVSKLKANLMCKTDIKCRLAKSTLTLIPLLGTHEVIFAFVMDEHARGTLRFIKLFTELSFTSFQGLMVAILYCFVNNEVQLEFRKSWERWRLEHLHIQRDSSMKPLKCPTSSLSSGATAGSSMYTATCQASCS
# ClpP mod: qHTS Assay for Activators of ClpP. ATP-dependent Clp protease proteolytic subunit (Bacillus subtilis (strain 168)), P80244. Potency, µM (titrated, usually from 57.5 µM), for the others: at the highest dose activity change, negative = active. AID 651965, 2013. 340,000 compounds, 1.9% hits. purified B. subtilis ClpP, FRET peptide cleavage, 20 min; active = well fitted falling curve with a large enough effect; inconclusive = small, poorly fitted or top-dose-only effect; inactive = no such curve, though single readings can be large or run the other way; note: potency is the fitted concentration of half-maximal effect; the source files actives as falling curves though it sought activators and does not explain the sign; nearly all actives have a fitted effect of over 65% in size
# Target sequence (P80244 whole entry, looked up): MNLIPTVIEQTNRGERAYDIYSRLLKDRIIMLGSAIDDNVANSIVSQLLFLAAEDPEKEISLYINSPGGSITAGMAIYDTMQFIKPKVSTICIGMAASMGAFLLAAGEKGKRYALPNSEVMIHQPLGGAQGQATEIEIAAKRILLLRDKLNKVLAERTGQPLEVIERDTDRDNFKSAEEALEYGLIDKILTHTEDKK
#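 Buffer: 100 mM Tris/HCl pH8, 100 mM KCl, 0.05% low protease BSA, 2.5% glycerol, 0.01% Tween-20. ClpP 10 microg/mL final; 20 min RT; delta FRET normalized to ADEP and DMSO controls.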
# D3 ag: activates the human D3 dopamine receptor | P35462 | D3R DiscoveRx beta-arrestin cells, luminescence, 90 min | max activation, % | 410,000 compounds, 0.58% hits; in the data active = max activation above about 30%; note: 0% is about no effect
#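 Agonist mode: compounds and dopamine controls were applied to plated cells for 90 min at 37 degrees C after an overnight attachment at 1500 cells/well. Luminescent read-out followed 30 - 60 minutes at room temperature with DiscoveRx detection reagent.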
# GLP1R inv ag: acts as inverse agonist at human GLP-1 receptor | AID 624417 | Potency, µM (top dose mostly 38.3 µM), for inactives: top-dose activity change, negative = inhibition, usual class: inhibitors | HEK293 GLP-1R CRE-luciferase, luminescence, 24 h; GLP-1R form is constitutively active | P43220 | 410,000 compounds, 1.6% hits; note: potency is the fitted concentration of half-maximal effect; % is set by controls: 0 for no effect and ±100 for the full control effect; nearly all actives have a fitted effect of over 55% in size
#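 Stable HEK293 clone (constitutively active GLP-1R + cAMP-response luciferase); 200 cells/uL plated, 12 h pre-culture, compound 24 hr, 37 deg C/5% CO2; detection reagent 12 min RT; luminescence.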
# DRD3 antagonist: D3 dopamine receptor (human) antagonism; P35462; D3R cells, DiscoveRx beta-arrestin luminescence, antagonist mode; stronger effect = lower value; max response, negative = inhibition, %; 360,000 compounds, 2.5% hits; in the data active = max response below about -50%; inconclusive = no clear call, values can overlap the other calls; note: % is set by controls: 0 for no effect and ±100 for the full control effect
#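 Cells expressing the human receptor were seeded at 1500 cells/well, incubated overnight at 37 degrees C in 5% CO2, then exposed to library compounds with dopamine controls for 90 minutes at 37 degrees C before luminescent detection.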
# HEK293 tox: cytotoxicity counter-screen for GLP-1 receptor inverse agonists | 410,000 compounds, 0.13% hits | Potency, µM (doses to about 38.3 µM), for the others: top-dose activity change, negative = inhibition, usual class: inhibitors | AID 624418 | HEK293 cAMP-luciferase reporter cells, luminescence, 24 h;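 note: loss of luciferase light is scored as toxicity; potency is the fitted concentration of half-maximal effect; % is set by controls: 0 for no effect and ±100 for the full control effect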
#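 Seeding density was 200 cells/uL; after overnight-length (12 h) culture, 23 nL compounds went on for 24 h at 37 °C. Readout used a luciferase detection reagent, luminescence taken after 12 min at room temperature.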
# * marks the source's active call; other numbers are inactive results; u = inconclusive; x = no result shown; ! = not active in a repeat. The list is not random: actives were taken first. Their share in the collection is about 5.7%. Unless noted, calls come from the whole dose curve; as a rule, active = well fitted curve in the direction sought with a large enough effect; inconclusive = small, poorly fitted or top-dose-only effect, or another doubt; inactive = no such curve, though single readings can be large; an effect the other way counts as inactive or inconclusive.
SMILES,GLP1R ag,ClpP mod,D3 ag,GLP1R inv ag,DRD3 antagonist,HEK293 tox
COc1ccc(-c2csc(/C(C#N)=C(\O)CSc3nccn3C)n2)cc1OC,8%,0%,-5,86%,-55*,4%
C=CC[N+]1([C@H]2C[C@H]3[C@@H]4CC[C@H]5C[C@H](OC(C)=O)[C@@H](N6CCCCC6)C[C@]5(C)[C@H]4CC[C@]3(C)[C@H]2OC(=O)CC)CCCCC1,5%,x,-13,x,x,x
CCOc1ccccc1NC(=O)CCSc1nc2n[nH]c(C)c2c(=N)n1-c1ccccc1Cl,u,-23%,30*,0%,26,1%
COc1ccc(C(CNC(=O)c2cccc(S(=O)(=O)NCc3ccccc3)c2)N(C)C)cc1 (configuration not stated),2%,-2%,-25,-26%,-71*,-1%
C=C1C(=O)[C@@]23[C@H](O)C[C@@H]4C(C)(C)CC[C@H](O)[C@]4(C)[C@@H]2C[C@H](O)[C@@H]1[C@H]3O,-24%,0%,-18,u,0,-11%
Cc1ccc(-n2nc(CO)c(C(=O)NCc3cccs3)n2)cc1,x,u,-8,-17%,x,-1%
Cc1ccc(C)c(NC(=O)c2ccccc2O)c1,-6%,-30%,-5,u,0,-19%
CCCSc1nc(N)nc(-c2cccs2)c1C#N,24%,25µM*,-3,22%,12,20%
O=C(N/N=C/c1cc(Cl)cc(Cl)c1O)c1ccncc1,14%,1%,6,u,18,23%
Cc1cc(Cl)ccc1NC(=O)CN1CCC(C(O)(c2ccccc2)c2ccccc2)CC1,-2%,-1%,-7,0%,-62*,-11%
COc1ccccc1Nc1nc(-c2ccc(F)cc2)c2c(n1)-c1ccccc1OC2,x,-10%,-6,6%,x,14%
CN(C)c1ncnc2c1C(c1ccccc1)C(C)(C)O2 (configuration not stated),-14%,32µM*,5,1%,1,-2%
Cc1ccc(C)c(OCCCN2CCCC2)c1,-3%,1%,-60,-11%,u,-12%
CCCCNCCOCCOc1ccccc1-c1ccccc1,-11%,0%,-6,u,-87*,u
COc1ccc(N2CCN(C(=O)CSc3nnc(-c4cccnc4)n3-c3ccccc3)CC2)cc1,2%,-3%,-2,11µM*,u,8%
CCCN1CCN(c2ncnc3sc(C(=O)Nc4ccc(C(C)C)cc4)c(C)c23)CC1,x,1%,-7,u,x,-13%
COc1ccccc1NC(=O)c1nnn(Cc2ccccc2)c1NC(=O)C(F)(F)F,9%,2%,-13,1%,-22,-11%
Nc1[nH]c(C(=O)c2ccccc2)c(-c2ccc(Br)cc2)c1C(=O)c1ccc(Br)cc1,4%,2%,6,3%,1,1%
COc1nccnc1NS(=O)(=O)c1ccc(NC(=S)NC(=O)/C=C/c2ccccc2)cc1,0%,-2%,-10,3%,-63*,14%
COCCNc1ccc(-c2nc(-c3ccccn3)no2)cc1[N+](=O)[O-],x,2%,0,9%,x,1%
Cc1cccc(CSc2nnc(CCCCCNC(=O)OC(C)(C)C)o2)c1,19%,x,5,7.1µM*,-3,-1%
CC(C)(C)C1CCC2(CC1)C(C#N)=C(SCC(=O)NC1CCCCC1)NC(=O)C2C#N (configuration not stated),-2%,1%,14,8.9µM*,21,-30%
Fc1ccc(/C=C/c2nnc(-c3cccs3)o2)cc1,7%,x,-6,12%,-29,-8%
CCCC1=NN(C(=O)C(=O)Nc2ccc(Br)cc2)C(O)(C(F)(F)F)C1 (configuration not stated),12%,x,-9,7.1µM*,-56*,u
CCn1ccc2cc(S(=O)(=O)N3CCC(C(=O)NCc4ccc(OC)cc4)CC3)ccc21,x,-28%,-1,u,x,13%
SMILES,GLP1R ag,ClpP mod,D3 ag,GLP1R inv ag,DRD3 antagonist,HEK293 tox
CC(C)CCN1C(=O)c2ccc(C(=O)NCc3ccccn3)cc2C1=O,-3%,32µM*,3,-4%,25,-2%
Oc1c(Cl)cc(Cl)cc1C1=NNC(c2ccc(Cl)cc2)C1 (configuration not stated),-1%,x,-22,u,-64*,32%
CC(C1=C(CCN(C)C)Cc2ccccc21)c1ccccn1 (configuration not stated),-3%,32µM*,-16,u,-7,-7%
C#C[C@]1(O)CC[C@@H]2[C@H]3CCC4=CC(=O)CC[C@H]4[C@H]3C(=C)C[C@@]21CC,-3%,x,x,x,x,x
O=C(NCc1ccncc1)C12CC3CC(CC(C3)C1)C2,-11%,-4%,0,-1%,-9,-10%
Cc1ccc(-n2nc(CO)c(C(=O)NC(C)c3ccccc3)n2)cc1C (configuration not stated),x,35µM*,2,u,x,11%
O=C(O)c1ccccc1Sc1ccccc1S(=O)(=O)NC1CCCCC1,-1%,x,32*,-5%,5,6%
Cc1ccc(-c2nnc(Cc3ccc(Cl)cc3)o2)cc1,21%,0%,2,u,-29,0%
O=S(=O)(c1cccs1)N1CCCc2cccc(O)c21,-12%,-2%,-3,u,-73*,0%
CN(C)c1c([N+](=O)[O-])cc2[nH]c(=O)[nH]c2c1[N+](=O)[O-],19%,1%,-16,143%,-69*,u
O=Cc1ccc(N2N=C(c3ccccc3)CC2c2ccccc2)cc1 (configuration not stated),11%,4%,4,u,0,335%
Cc1cccc(S(=O)(=O)c2c(N)n(/N=C/c3cccnc3)c3nc4ccccc4nc23)c1,0%,0%,1,2%,-15,-17%
